Sampled rows, rich in hits. Any-hit rate of the full collection: about 3.1%.
C2C12 statin: suppressors of simvastatin-induced myotoxicity in C2C12 myotubes; ATP luminescence, 48 h; scaled: DMSO 0, geranylgeraniol control 100; rescue of ATP level, % at 7.49 µM; 330,000 tested, 0.78% active;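 active = mean ATP rescue above about 67%, or every replicate alone reaching that limit, limit read from the data, passing the limit was not always enough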;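 note: myotubes were challenged with 10 µM simvastatin during compound exposure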
PAX8 reporter: lowers PAX8-driven luciferase in RMG-I cells | RMG-I TPO-luciferase reporter, SteadyGlo, 24 h | inhibition, % at 12.6 µM | 360,000 tested, 1.2% active | AID 652154;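 active = mean replicate inhibition at least 60% with every replicate also reaching 60%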;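 note: luciferase light reporting Pax8 driven TPO promoter activity; plate controls were median of neutral control wells for no effect and mitoxantrone controls for full effect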
HIV Env fusion: HIV envelope-mediated fusion inhibition | HeLa-JRFL Env/CEM21 cell fusion, luciferase | inhibition, % at 12.3 µM | 360,000 tested, 1.1% active;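 active = mean replicate inhibition score of at least 50 and every replicate individually at or above 50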;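 note: 0% = plate neutral controls and 100% = maraviroc near 300 nM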
INS-1E GSIS act: GLuc luminescence reporter in INS-1E cells, primary screen for activators of glucose-dependent secretion of insulin; INS-1E GLuc reporter insulin secretion, 2-3 h; activation, % at 16.6 µM; 370,000 tested, 0.61% active; AID 743287;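 active = lowest replicate activation of at least 40%, so every replicate reaches that level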;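 note: 0% = median of neutral control wells and 100% = median of IBMX positive control wells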
EWS-Fli block: blocks EWS/Fli oncoprotein-driven transcription; A673 NR0B1-luciferase reporter, viability-normalised; inhibition, % at 12.6 µM; 350,000 tested, 0.67% active; AID 651661;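 active = mean inhibition of at least 50% after viability correction, with every replicate also passing that limit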;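 note: firefly luciferase signal divided by Alamar Blue viability fluorescence both relative to DMSO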
miR-122 sensor: miR-122 inhibition in Huh7 cells. Huh7 miR-122 Renilla luciferase sensor, 48 h; neutral wells = 0, positive control = 100. activation (reporter increase), % at 12.5 µM. 340,000 tested, 0.3% active;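 active = mean replicate activation score at least 90 and every replicate individually at or above 90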;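 note: higher luciferase means less miR-122 activity so hits act as miR-122 inhibitors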
The depositor's hits bear a star; nt = not tested or not shown; [ ] = another dose, or the depositor's remark.

SMILES | C2C12 statin | PAX8 reporter | HIV Env fusion | INS-1E GSIS act | EWS-Fli block | miR-122 sensor
Cc1cc(Br)ccc1Nc1nc(N)nc(N)c1N=O | 5 | nt | 56* | nt | -11 | -1
O=C(c1ccc(C(F)(F)F)cc1)C1CCCN(C(=O)Cn2cncn2)C1 (configuration not stated) | nt | -5 | -6 | -2 | 4 | 3
CCOc1ccc(C(=O)Nc2cccc(C(=O)O)c2C)cc1Cl | 5 | 36 | 60* | 22 | 23 | -5
COc1ccccc1S(=O)(=O)N1[C@@H]2CNC[C@H]1C2c1ccc(-c2ccccc2)cc1 (some centres not stated) | nt | 8 | nt | 7 | 7 | nt
c1ccc(-n2ncc3c(N4CCCCC4)ncnc32)cc1 | -22 | 21 | 1 | 3 | 75* | 3
C[C@H](CO)N1C[C@H](C)[C@H](CN(C)Cc2ccc(C(F)(F)F)cc2)OCCCC[C@H](C)Oc2ccc(NS(=O)(=O)c3cccs3)cc2C1=O | nt | nt | nt | -2 | 13 | nt
Cc1ccc(C(=O)NCCSc2ccc(Cl)cc2)cc1S(=O)(=O)Nc1ccccc1 | 11 | nt | nt | -48 | 11 | 131*
Cc1ccccc1S(=O)(=O)N1CC[C@H]2[C@H](CO)Nc3ccc(-c4ccccc4F)cc3[C@H]21 | -22 | 3 | nt | 8 | 2 | 73[16.7 µM]
N#Cc1cccc(-c2csc(C(O)(c3ccccc3)C(F)(F)F)n2)c1 (configuration not stated) | -42 | 9 | -25 | nt | 58* | 16
Cc1ccc(-n2nc3c(c2NC(=O)C2CC2)CS(=O)(=O)C3)cc1C | 8 | -2 | 3 | 9 | nt | nt
O=C(O)c1ccc(N=NNc2cccc([N+](=O)[O-])c2)cc1 | nt | -87 | -41 | -1 | -2 | nt
Cc1ccc(-c2ccc([C@H]3[C@H](CO)N4CCCCN(S(=O)(=O)c5cccc(C)c5)C[C@@H]34)cc2)cc1 | nt | 87* | nt | nt | -8 | 5[16.7 µM]
CCCNC(=O)N1CC2(CN(Cc3cccc(OC)c3)C2)c2c(n(C)c3cc(OC)ccc23)[C@H]1CO | nt | -46 | nt | -7 | 7 | nt
C[C@@H]1CN([C@@H](C)CO)C(=O)c2cc(NS(=O)(=O)c3cccs3)ccc2O[C@@H](C)CCCCO[C@H]1CN(C)C(=O)Nc1ccc(F)cc1 | nt | 13 | -131[16.7 µM] | -24 | -3 | 6[16.7 µM]
CCOC(=O)CN(C(=O)CSc1nnc2c(n1)[nH]c1ccc(F)cc12)c1ccccc1 | 121* | nt | -2 | nt | nt | nt
C[C@@H]1CN([C@H](C)CO)C(=O)c2cc(/C=C/c3ccccc3)cnc2O[C@H]1CN(C)S(=O)(=O)c1ccccc1F | 6 | 0 | 12[16.7 µM] | -6 | 6 | -4[16.7 µM]
C[C@@H]1CN([C@H](C)CO)C(=O)Cc2cc(N(C)C)ccc2O[C@H]1CN(C)S(=O)(=O)c1ccccc1 | -1 | -11 | 6[16.7 µM] | 2 | nt | 2[16.7 µM]
CCOc1ccc(N2C(=O)c3ccccc3NC2(C)CC)cc1 (configuration not stated) | 1 | -181 | -33 | -4 | -57 | -4
CN1[C@@H]2c3ccc(-c4ccccc4)c(=O)n3C[C@H]1[C@H](CO)[C@H]2C(=O)NCC1CC1 | 12 | nt | nt | 29 | 1 | -1[16.7 µM]
FC(F)(F)c1cccc(NC(=S)Nc2ccc(Cl)c(Cl)c2)c1 | nt | 1 | 13 | -36 | 5 | -6
CO[C@H]1CN(C)C(=O)c2ccc(NC(=O)Nc3cc(F)ccc3F)cc2OC[C@@H](C)NC[C@@H]1C | -4 | nt | 0[16.7 µM] | -6 | -20 | -5[16.7 µM]
CCOc1ccc(OCc2cccc(C(=O)N3CCOCC3)c2)cc1 | 36 | nt | 84* | nt | nt | 0
O=C(N/N=C/c1cccs1)C(O)c1ccccc1 (configuration not stated) | -2 | -18 | -13 | 7 | -3 | 197*
C[C@@H]1CCCCO[C@H](CN(C)C(=O)C2CCCCC2)[C@@H](C)CN([C@@H](C)CO)C(=O)c2cc(NC(=O)c3ccncc3)ccc2O1 | 14 | 25 | -6[16.7 µM] | -2 | 3 | -6[16.7 µM]
COC(=O)c1ccc2c(c1)NC(=O)CS2 | -1 | 16 | -8 | 9 | -2 | nt
CCOc1ccc(C2SCC(=O)N2c2c(C)n(C)n(-c3ccccc3)c2=O)cc1 (configuration not stated) | 117* | nt | nt | nt | nt | -2
CCNc1nc(SCc2ccccc2)nc(N2CCOCC2)n1 | 99* | nt | nt | nt | nt | 1

Screening data deposited in PubChem by Broad Institute.
